Screens as filed in PubChem.
Tb PFK block = blocks T. brucei phosphofructokinase; O15648; T. brucei PFK, ADP-Glo luminescence; Potency, µM (highest dose often 57.5 µM), for the others: at the top dose activity, negative = inhibition, hits mostly inhibitors; 0.17% of 330,000 active;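 further: potency means the concentration at half of the fitted maximal effect; 0% = uninhibited 1x PFK enzyme wells and -100% = no-enzyme wells; nearly all actives have a fitted effect of over 60% in size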
Target sequence (O15648 whole entry, looked up): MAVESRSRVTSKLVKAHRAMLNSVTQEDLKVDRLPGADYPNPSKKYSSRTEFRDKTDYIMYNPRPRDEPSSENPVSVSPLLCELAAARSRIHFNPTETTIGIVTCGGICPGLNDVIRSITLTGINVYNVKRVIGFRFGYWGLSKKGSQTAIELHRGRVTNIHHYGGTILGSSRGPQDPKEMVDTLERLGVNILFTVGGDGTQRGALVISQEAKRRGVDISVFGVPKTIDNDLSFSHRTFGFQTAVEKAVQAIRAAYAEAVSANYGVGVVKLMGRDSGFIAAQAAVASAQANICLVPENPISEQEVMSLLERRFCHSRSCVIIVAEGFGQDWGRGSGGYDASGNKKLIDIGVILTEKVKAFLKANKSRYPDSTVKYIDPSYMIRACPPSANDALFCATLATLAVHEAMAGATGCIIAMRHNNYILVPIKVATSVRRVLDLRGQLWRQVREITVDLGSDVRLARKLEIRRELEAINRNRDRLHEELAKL
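PFK 1.25 nM, F6P 0.5 mM, ATP 0.1 mM, 0.1 M TEA pH 8.0, 5 mM MgCl2, 0.01% Tween20, 0.1% BSA; 45 min RT. ADP-Glo readout. qHTS titration up to 57 uM; curves fitted, compounds curve-classed.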
PI5P4K alpha inh = blocks human PI5P4K alpha kinase activity. P48426. PI5P4Kalpha enzyme, ADP-Glo luminescence, 60 min; hits give low values. max response, %. 1.2% of 330,000 active. AID 652105; active means max response of -50% or lower; inconclusive means between -30% and -50%; inactive means -30% or higher; further: value at the top dose of about 77 µM
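Compounds were pin-transferred onto PI5P4Kalpha and substrate in HEPES pH 7.4 buffer with EGTA, CHAPS and 5% DMSO. ATP (5 microM final) started the reaction, which ran 60 minutes at room temperature before ADP-Glo detection.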
Pin1 inh = human Pin1 inhibition; Q13526; Pin1 FP peptide displacement, HiFluor488, 10 min; Potency, µM (top dose mostly 115 µM), for the others: at the top dose activity, negative = inhibition, actives largely listed as inhibitors; 0.009% of 390,000 active; AID 504891; active means well fitted inhibition curve with a large enough effect in the polarisation, with a control signal flat, not every such curve was filed as active; inconclusive means small, poorly fitted or top-dose-only effect, or effect the other way, or a change in a side signal; inactive means no such curve, though single readings can be large or run the other way; the % refers to the polarisation; further: potency means the concentration at half of the fitted maximal effect
PI4K2A inh = PI4K2A (human) kinase inhibition | Q9BTU6 | purified PI4K2A, ADP-Glo luminescence, 1 h; hits give low values | activity change, negative = inhibition, % at 76.9 µM | 0.13% of 420,000 active; in the data active means activity change below about -50%; inconclusive means mostly about -30% to -49%;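 further: -100% = wells without enzyme as full effect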
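Compounds are screened against recombinant PI4K2A using PI as substrate and ATP, the latter dispensed at 300 microM. Reactions run one hour at ambient temperature before ADP-Glo detection; full inhibition defined by wells lacking enzyme.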
PGK inhibitor = blocks T. brucei phosphoglycerate kinase; Potency, µM (series often up to 57.5 µM), for the others: top-dose activity change, negative = inhibition, most hits filed as inhibitors; P07378; PGK/GAPDH coupled, Kinase-Glo luminescence, 60 min; 0.043% of 380,000 active; further: potency means the concentration at half of the fitted maximal effect; nearly all actives have a fitted effect of over 60% in size
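Luminescent ATP detection (Kinase-Glo Plus) follows a 60-minute room-temperature incubation, with wells lacking PGK as controls. Buffer: 100 mM TEA (pH 7.6), 5 mM MgCl2, 0.01% Tween-20. Coupling enzyme GAPDH (100 nM final) supplies unstable 1,3-BPG in-well.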
The depositor's hits bear a star; i = inactive; ? = inconclusive; nt = no result given. The sample as a whole holds a higher share of hits than the screen did. Unless noted, the call rests on the fitted dose curve; in most records, active means well fitted curve in the direction sought with a large enough effect; inconclusive means small, poorly fitted or top-dose-only effect, or another doubt; inactive means no such curve, though single readings can be large; an effect the other way counts as inactive or inconclusive. Unless noted, on the % scale 0 is the no-effect control and ±100 the full control effect.

SMILES	Tb PFK block	PI5P4K alpha inh	Pin1 inh	PI4K2A inh	PGK inhibitor
CCn1c(CCc2nc3ccccc3[nH]2)n[nH]c1=S	2.0%	4.7	-3.6%	5.0	-9.6%
COc1ccc(Cn2ncc3c4sc(C)cc4n(C)c3c2=O)cc1F	nt	nt	0.5%	nt	nt
CCOC(=O)C1=C(C)N=c2s/c(=C\c3ccc(O)c([N+](=O)[O-])c3)c(=O)n2C1c1ccccc1OC (stereo not drawn)	-1.9%	?	11.2%	2.4	7.0%
c1csc(-c2nc3ccccn3c2NC2CCCCC2)c1	-4.2%	-3.6	3.5%	2.2	2.3%
O=C(Oc1ccc2ccc(=O)oc2c1)C1CCCCC1	-12.6%	-5.4	0.1%	1.6	5.0%
O=C(CCCCn1cnc2c(=S)nc[nH]c21)Nc1ccc(C(=O)O)c(O)c1	nt	-67.6*	0.5%	-10.5	3.8%
N=C1/C(=C\c2ccc(OC(=O)c3ccco3)cc2)C(=O)N=C2SC(N3CCCCC3)=NN12	2.2%	-51.5*	?	3.9	5.2%
COc1ccc(C(=O)O/N=C(\C)c2ccccc2)cc1	-12.8%	?	2.7%	-95.1*	22.4µM*
N#CC1=C(N)Oc2n[nH]c(-c3cccnc3)c2C1c1cc(F)ccc1F (stereo not drawn)	1.1%	-54.2*	-1.4%	-1.8	-1.3%
Cc1ccc(S(=O)(=O)c2[nH]c(-c3ccccc3)nc2SCC(=O)O)cc1	nt	nt	-16.5%	-0.4	7.2%
S=c1nc(-c2cccc(Cl)c2)[nH][nH]1	1.9%	-8.0	-5.2%	1.3	-2.7%
Cc1cccn2c(=O)c3cc(C#N)c(=NC(=O)c4ccco4)n(Cc4ccco4)c3nc12	-6.5%	?	146.8%	-2.1	-16.8%
O=c1cc(O)c2sc(Nc3ccc(F)c(Cl)c3)nc2[nH]1	9.7%	-68.5*	55.7%	-2.0	-3.2%
CCCSc1cc(NCCOC(C)=O)c([N+](=O)[O-])c2nonc12	2.1%	3.3	0.1%	-1.6	3.8%
CC1=C(C(=O)OCc2ccccc2)C(c2ccccc2Cl)NC(=O)N1CCCC(=O)O (stereo not drawn)	2.2%	-73.0*	0.1%	-2.0	0.0%
CCn1cnc2c(Nc3cc(F)cc(F)c3)nc(C(=O)COc3c(F)c(F)cc(F)c3F)nc21	nt	nt	-12.2%	nt	nt
CCS(=O)(=O)C1=NSC2=NC(=O)/C(=C\c3ccc(OC(=O)c4ccco4)cc3)C(=N)N21	1.1%	-86.9*	-5.4%	-15.8	-12.3%
COc1ccc(C2CC(=O)N3CN(Cc4ccco4)CSC3=C2C#N)cc1 (stereo not drawn)	-17.9%	nt	-5.9%	-6.0	-10.5%
CCCCCCCCSc1nnc2[nH]c(=O)cc(N)n12	-5.6%	-50.5*	7.7%	3.1	i
O=C(CSc1nnc(-c2ccco2)o1)c1ccc[nH]1	29.3%	-85.6*	?	?	-9.9%
Cc1cccc(C(=O)N=c2c(C#N)cc3c(=O)n4cccc(C)c4nc3n2Cc2ccco2)c1	2.3%	-92.9*	?	?	-2.8%
CC1=C(C(=O)OCc2ccccc2)C(c2ccccc2Cl)NC(=O)N1CCCCCC(=O)O (stereo not drawn)	2.8%	-7.0	-1.9%	-4.3	-4.3%
CCc1nnc(NC(=O)C2Cc3ccccc3CN2S(=O)(=O)c2cccs2)s1 (stereo not drawn)	-7.1%	?	6.6%	-9.4	2.3%
Cc1ccc(NC(=O)/C=C\C(=O)O)c([N+](=O)[O-])c1	23.3%	-5.7	3.1%	4.1	-5.9%
CC12CCC3c4ccc(O)c([N+](=O)[O-])c4CCC3C1CCC2=O (stereo not drawn)	nt	-58.7*	nt	-1.2	9.1%
CC(C)(C)c1nnc2sc(SC/C(O)=C(\C#N)c3nc4ccccc4[nH]3)nn2c1=O	0.2%	?	18.0%	-11.7	-6.5%
Clc1ccc(-c2nc(-c3ccccn3)no2)cc1Cl	0.9%	nt	-10.1%	-3.2	-14.5%
C#CCOCCOCCOCCNc1nc(N2CCN(C(=O)CCCCCCCCCCNC(=O)Cn3cc(CCCCCN)nn3)CC2)nc(N2CCN(C(=O)CCCCCCCCCCNC(=O)[C@H](CO)n3cc(CCCCCN)nn3)CC2)n1	-28.5%	-58.3*	2.2%	-2.9	9.8%
COCC#Cc1ccc(CC[C@H]2O[C@H]3CC[C@@H](CO)O[C@H]3C[C@H]2n2cc(C3CC3)nn2)cc1	nt	nt	nt	-17.1	nt
